# According to publication PMC7862700, “An all-to-all approach to the identification of sequence-specific readers for epigenetic DNA modifications on cytosine”:
# What was measured:
# Assay in all cases: DAPPL (digital affinity profiling via proximity ligation, sequencing); 10 mM Tris-HCl pH 7.5, 50 mM NaCl, 1 mM DTT, 4% glycerol, room temperature, 30 min; GST-TFs on glutathione beads, 16-mer random dsDNA library, 0.1% formaldehyde crosslink after washing; high values mean tight binding
# [1] = target: T1, FEV (Homo sapiens, UniProt Q99581 1-238); settings: protein: recombinant; tags: N-terminal GST; dsDNA, one strand shown
# T1 sequence: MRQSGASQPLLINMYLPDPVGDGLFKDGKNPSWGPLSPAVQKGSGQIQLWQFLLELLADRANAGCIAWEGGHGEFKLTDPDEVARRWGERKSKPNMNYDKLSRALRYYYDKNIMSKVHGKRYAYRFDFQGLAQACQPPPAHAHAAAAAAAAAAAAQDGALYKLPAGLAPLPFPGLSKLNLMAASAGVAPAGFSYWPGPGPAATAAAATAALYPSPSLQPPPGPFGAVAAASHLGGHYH
# How it was run: (§1)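 Human transcription factors were made in yeast as GST fusions, captured on glutathione beads and barcoded with DNA. With a tag-only sample included, the pool was incubated with 200 nmole of a random double-stranded 16-mer DNA library in Tris/NaCl/DTT/glycerol buffer at room temperature for 30 min, then crosslinked with 0.1% formaldehyde after washing, ligated by proximity, amplified and sequenced. For binding signal, each hexamer's read frequency for a factor is divided by its frequency for the tag-only sample.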
# [2] = target: ETV5 (Homo sapiens, UniProt P41161 1-510); settings: protein: recombinant; tags: N-terminal GST; dsDNA, one strand shown
# How it was run: as §1
# [3] = target: HSF1 (Homo sapiens, UniProt Q00613 1-529); settings: protein: recombinant; tags: N-terminal GST; chain copies: 3; dsDNA, one strand shown
# How it was run: as §1
# [4] = target: T2, SPIC (Homo sapiens, UniProt Q8N5J4 1-248); settings: protein: recombinant; tags: N-terminal GST; dsDNA, one strand shown
# T2 sequence: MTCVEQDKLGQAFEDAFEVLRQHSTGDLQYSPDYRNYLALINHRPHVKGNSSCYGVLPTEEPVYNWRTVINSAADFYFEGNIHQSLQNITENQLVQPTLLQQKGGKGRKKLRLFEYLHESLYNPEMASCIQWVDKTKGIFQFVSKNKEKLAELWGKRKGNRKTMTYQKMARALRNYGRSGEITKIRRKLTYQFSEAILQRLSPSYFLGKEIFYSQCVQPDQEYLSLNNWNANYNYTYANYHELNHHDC
# How it was run: as §1
# [5] = target: ELF4 (Homo sapiens, UniProt Q99607 1-663); settings: protein: recombinant; tags: N-terminal GST; dsDNA, one strand shown
# How it was run: as §1
# [6] = target: T3, ELK4 (Homo sapiens, UniProt P28324-2 1-405); settings: protein: recombinant; tags: N-terminal GST; dsDNA, one strand shown
# T3 sequence: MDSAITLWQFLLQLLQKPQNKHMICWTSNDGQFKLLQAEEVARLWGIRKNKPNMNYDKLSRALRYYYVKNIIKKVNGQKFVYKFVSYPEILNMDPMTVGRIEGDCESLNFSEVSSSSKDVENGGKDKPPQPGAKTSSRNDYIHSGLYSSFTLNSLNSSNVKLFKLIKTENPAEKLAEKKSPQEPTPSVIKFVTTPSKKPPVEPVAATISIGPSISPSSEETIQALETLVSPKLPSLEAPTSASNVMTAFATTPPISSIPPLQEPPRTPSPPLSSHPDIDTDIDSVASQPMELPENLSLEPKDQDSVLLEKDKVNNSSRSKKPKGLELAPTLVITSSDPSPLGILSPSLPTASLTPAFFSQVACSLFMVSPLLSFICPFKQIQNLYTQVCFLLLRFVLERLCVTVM
# How it was run: as §1
# [7] = target: T4, ETV2 (Homo sapiens, UniProt O00321 1-342); settings: protein: recombinant; tags: N-terminal GST; dsDNA, one strand shown
# T4 sequence: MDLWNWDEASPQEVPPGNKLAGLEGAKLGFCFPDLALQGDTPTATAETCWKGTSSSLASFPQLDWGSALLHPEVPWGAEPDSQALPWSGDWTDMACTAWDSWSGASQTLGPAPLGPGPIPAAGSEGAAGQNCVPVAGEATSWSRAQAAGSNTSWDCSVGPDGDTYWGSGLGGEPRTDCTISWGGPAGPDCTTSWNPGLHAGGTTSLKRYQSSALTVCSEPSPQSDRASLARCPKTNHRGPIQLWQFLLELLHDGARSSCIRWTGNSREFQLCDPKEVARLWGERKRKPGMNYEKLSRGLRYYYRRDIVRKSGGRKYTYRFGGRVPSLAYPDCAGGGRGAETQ
# How it was run: as §1
# [8] = target: T5, ELF3 (Homo sapiens, UniProt P78545 1-371); settings: protein: recombinant; tags: N-terminal GST; dsDNA, one strand shown
# T5 sequence: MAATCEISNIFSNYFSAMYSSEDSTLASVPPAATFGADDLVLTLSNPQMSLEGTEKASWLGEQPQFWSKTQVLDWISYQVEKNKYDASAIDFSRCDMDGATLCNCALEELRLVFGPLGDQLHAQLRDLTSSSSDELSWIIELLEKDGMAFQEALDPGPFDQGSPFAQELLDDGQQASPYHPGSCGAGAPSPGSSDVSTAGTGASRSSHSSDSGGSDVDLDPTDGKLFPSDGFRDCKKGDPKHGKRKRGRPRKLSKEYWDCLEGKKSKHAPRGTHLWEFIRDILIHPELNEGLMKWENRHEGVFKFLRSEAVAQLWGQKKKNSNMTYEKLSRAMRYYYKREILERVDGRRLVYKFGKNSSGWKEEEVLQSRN
# How it was run: as §1
# [9] = target: CRX (Homo sapiens, UniProt O43186 1-299); settings: protein: recombinant; tags: N-terminal GST; dsDNA, one strand shown
# How it was run: as §1
# [10] = target: ETV1 (Homo sapiens, UniProt P50549 1-477); settings: protein: recombinant; tags: N-terminal GST; dsDNA, one strand shown
# How it was run: as §1
# [11] = target: T6, ERF (Homo sapiens, UniProt P50548 1-548); settings: protein: recombinant; tags: N-terminal GST; dsDNA, one strand shown
# T6 sequence: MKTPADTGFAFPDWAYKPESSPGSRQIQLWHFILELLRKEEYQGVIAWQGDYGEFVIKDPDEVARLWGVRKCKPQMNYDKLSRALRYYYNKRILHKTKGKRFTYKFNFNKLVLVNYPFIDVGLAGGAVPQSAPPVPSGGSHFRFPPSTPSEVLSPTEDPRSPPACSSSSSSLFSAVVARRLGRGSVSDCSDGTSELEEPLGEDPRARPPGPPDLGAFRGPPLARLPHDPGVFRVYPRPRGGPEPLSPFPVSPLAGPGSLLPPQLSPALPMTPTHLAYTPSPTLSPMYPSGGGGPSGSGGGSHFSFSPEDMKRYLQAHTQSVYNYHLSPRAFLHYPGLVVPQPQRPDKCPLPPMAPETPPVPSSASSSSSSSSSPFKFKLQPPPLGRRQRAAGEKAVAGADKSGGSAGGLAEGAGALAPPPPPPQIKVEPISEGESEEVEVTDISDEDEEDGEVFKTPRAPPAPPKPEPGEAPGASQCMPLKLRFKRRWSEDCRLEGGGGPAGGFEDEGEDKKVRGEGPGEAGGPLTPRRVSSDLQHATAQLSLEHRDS
# How it was run: as §1
# [12] = target: T7, ETV3L (Homo sapiens, UniProt Q6ZN32 1-361); settings: protein: recombinant; tags: N-terminal GST; dsDNA, one strand shown
# T7 sequence: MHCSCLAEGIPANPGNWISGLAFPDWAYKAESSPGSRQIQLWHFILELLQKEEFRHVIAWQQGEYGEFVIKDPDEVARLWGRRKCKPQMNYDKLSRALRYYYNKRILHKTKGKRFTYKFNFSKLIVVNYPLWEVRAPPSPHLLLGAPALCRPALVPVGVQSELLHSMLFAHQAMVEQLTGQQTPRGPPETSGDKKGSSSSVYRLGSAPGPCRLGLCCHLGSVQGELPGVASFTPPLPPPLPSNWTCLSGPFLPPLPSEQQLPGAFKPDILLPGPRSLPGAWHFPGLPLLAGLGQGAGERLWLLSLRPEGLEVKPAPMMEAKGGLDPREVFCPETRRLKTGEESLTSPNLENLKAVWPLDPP
# How it was run: as §1
# [13] = target: T8, ETS2 (Homo sapiens, UniProt P15036 1-469); settings: protein: recombinant; tags: N-terminal GST; dsDNA, one strand shown
# T8 sequence: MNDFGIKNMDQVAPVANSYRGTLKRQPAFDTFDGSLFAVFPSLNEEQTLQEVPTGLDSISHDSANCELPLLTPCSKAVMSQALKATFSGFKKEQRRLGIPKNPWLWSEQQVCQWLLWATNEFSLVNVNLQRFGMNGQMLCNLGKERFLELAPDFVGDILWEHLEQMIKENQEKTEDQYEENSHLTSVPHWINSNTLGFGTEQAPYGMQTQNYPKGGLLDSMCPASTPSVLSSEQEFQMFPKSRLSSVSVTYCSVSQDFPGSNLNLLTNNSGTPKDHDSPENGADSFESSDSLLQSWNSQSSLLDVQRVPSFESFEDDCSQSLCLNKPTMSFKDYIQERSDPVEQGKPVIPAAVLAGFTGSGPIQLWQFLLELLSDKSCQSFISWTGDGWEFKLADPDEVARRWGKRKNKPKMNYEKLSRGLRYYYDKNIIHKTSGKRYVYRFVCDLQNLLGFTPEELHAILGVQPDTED
# How it was run: as §1
# [14] = target: T9, SPDEF (Homo sapiens, UniProt O95238 1-335); settings: protein: recombinant; tags: N-terminal GST; dsDNA, one strand shown
# T9 sequence: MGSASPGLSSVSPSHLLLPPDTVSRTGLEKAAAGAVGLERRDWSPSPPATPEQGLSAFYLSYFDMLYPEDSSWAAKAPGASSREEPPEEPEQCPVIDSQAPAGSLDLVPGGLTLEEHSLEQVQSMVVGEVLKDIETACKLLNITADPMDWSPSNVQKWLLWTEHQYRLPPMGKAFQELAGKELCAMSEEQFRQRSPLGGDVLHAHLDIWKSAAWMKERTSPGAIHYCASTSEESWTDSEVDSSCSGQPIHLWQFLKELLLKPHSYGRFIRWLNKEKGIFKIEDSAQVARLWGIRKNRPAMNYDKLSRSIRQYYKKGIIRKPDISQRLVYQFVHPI
# How it was run: as §1
# [15] = target: T10, ETV7 (Homo sapiens, UniProt Q9Y603 1-341); settings: protein: recombinant; tags: N-terminal GST; dsDNA, one strand shown
# T10 sequence: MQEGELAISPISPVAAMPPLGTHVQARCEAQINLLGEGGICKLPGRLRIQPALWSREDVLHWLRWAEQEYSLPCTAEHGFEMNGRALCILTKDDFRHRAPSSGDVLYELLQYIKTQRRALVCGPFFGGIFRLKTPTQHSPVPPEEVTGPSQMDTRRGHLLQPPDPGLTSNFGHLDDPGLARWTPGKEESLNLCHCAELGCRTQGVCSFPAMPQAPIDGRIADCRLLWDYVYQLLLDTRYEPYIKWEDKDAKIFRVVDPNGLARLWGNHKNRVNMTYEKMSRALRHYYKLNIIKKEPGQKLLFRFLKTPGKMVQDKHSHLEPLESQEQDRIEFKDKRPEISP
# How it was run: as §1
# [16] = target: T11, ELF5 (Homo sapiens, UniProt Q9UKW6-2 1-255); settings: protein: recombinant; tags: N-terminal GST; dsDNA, one strand shown
# T11 sequence: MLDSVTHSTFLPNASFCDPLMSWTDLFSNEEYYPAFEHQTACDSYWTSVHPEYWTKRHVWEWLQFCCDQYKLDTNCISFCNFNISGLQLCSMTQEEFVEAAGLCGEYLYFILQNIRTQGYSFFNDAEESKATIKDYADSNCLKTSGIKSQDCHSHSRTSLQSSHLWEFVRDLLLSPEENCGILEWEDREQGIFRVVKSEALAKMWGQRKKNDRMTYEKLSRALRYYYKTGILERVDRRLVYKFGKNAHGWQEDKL
# How it was run: as §1
# [17] = target: T12, ETV3 (Homo sapiens, UniProt P41162-2 1-143); settings: protein: recombinant; tags: N-terminal GST; dsDNA, one strand shown
# T12 sequence: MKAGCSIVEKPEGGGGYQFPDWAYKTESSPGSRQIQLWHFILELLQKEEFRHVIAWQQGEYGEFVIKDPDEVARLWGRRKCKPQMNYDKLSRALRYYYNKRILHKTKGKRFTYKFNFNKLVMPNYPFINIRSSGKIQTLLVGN
# How it was run: as §1
# [18] = target: ETV6 (Homo sapiens, UniProt P41212 1-452); settings: protein: recombinant; tags: N-terminal GST; dsDNA, one strand shown
# How it was run: as §1
# Sequence of ETV6 (P41212 whole entry): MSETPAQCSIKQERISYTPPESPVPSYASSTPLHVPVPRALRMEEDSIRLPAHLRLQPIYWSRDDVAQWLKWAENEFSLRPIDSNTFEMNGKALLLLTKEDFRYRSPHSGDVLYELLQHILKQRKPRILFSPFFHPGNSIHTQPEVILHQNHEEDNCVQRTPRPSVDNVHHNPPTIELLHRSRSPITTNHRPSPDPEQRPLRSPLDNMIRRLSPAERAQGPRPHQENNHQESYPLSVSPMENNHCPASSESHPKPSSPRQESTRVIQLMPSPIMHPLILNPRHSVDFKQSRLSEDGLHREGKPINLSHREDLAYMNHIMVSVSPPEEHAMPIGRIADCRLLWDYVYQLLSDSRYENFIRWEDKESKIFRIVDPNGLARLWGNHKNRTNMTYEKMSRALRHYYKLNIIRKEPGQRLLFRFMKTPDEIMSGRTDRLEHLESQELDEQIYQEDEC
# Sequence of ELF4 (Q99607 whole entry): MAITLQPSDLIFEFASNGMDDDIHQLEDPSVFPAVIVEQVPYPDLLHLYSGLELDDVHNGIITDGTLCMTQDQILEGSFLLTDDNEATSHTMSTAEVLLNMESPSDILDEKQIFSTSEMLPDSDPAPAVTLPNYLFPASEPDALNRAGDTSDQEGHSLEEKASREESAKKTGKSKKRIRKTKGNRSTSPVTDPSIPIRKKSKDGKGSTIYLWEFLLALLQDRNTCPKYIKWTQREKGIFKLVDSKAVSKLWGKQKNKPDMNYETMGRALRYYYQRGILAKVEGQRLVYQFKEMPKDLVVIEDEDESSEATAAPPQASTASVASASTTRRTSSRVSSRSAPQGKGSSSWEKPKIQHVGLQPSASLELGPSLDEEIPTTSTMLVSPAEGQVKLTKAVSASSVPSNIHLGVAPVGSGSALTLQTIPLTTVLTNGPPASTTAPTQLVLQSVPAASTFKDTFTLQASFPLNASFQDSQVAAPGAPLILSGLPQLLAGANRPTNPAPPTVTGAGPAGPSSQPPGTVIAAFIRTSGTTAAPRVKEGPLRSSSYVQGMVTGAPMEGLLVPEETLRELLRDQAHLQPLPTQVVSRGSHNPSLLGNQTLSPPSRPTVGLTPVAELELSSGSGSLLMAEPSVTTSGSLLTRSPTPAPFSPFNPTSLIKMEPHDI
# Sequence of CRX (O43186 whole entry): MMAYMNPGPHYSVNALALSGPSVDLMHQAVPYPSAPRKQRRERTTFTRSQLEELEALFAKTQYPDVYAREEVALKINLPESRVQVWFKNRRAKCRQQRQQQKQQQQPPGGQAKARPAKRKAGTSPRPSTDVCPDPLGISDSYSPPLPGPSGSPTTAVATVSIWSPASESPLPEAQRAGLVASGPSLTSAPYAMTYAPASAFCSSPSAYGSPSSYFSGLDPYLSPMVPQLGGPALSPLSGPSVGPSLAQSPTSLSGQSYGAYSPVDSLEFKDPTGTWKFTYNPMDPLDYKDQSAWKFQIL
# Sequence of ETV5 (P41161 whole entry): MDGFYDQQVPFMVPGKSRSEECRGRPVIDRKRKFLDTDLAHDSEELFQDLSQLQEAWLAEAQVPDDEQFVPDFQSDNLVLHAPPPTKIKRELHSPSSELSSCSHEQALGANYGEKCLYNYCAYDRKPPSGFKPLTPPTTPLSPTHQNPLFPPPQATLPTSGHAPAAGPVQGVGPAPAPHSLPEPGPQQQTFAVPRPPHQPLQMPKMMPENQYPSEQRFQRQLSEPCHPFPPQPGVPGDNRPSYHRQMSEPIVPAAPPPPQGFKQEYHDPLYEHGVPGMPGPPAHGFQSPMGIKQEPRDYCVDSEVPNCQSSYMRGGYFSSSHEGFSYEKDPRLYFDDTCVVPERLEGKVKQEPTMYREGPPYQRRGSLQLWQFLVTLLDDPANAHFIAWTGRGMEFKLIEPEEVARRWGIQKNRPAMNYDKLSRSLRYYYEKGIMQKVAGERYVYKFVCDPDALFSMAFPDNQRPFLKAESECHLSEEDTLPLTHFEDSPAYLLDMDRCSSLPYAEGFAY
# Sequence of ETV1 (P50549 whole entry): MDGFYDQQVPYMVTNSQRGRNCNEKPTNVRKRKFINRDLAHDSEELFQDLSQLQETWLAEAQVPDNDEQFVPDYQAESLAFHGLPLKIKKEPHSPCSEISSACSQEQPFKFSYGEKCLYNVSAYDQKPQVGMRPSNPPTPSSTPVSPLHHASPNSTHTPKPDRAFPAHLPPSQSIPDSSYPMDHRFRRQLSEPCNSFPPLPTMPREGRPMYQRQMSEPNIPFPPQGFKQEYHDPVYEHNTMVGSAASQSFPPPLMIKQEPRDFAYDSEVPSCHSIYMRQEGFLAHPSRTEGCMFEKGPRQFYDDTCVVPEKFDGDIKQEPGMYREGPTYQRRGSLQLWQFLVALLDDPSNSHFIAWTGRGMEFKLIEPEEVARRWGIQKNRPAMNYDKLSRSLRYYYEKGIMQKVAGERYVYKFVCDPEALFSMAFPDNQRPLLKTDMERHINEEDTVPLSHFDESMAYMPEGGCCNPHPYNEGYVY
# Sequence of HSF1 (Q00613 whole entry): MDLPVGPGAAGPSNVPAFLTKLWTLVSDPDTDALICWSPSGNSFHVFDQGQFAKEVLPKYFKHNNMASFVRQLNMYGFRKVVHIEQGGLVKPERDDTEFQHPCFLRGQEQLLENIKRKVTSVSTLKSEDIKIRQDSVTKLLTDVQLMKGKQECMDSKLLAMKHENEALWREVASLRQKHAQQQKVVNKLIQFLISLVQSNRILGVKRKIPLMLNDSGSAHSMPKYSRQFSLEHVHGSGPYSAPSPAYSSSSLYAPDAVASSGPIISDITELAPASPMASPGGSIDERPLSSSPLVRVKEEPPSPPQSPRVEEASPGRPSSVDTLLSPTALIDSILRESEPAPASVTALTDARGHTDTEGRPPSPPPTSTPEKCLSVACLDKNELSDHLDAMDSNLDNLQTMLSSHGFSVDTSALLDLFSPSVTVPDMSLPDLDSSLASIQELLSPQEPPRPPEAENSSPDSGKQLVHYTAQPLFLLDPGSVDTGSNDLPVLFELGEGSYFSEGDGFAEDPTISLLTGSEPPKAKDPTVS
sequence,measurement,setting,value
TTTCCC,binding signal,[1],"1.61 fold enrichment (6-mer frequency, TF over GST control)"
same,binding signal,[2],"1.93 fold enrichment (6-mer frequency, TF over GST control)"
same,binding signal,[3],"1.57 fold enrichment (6-mer frequency, TF over GST control)"
same,binding signal,[4],"1.87 fold enrichment (6-mer frequency, TF over GST control)"
same,binding signal,[5],"1.77 fold enrichment (6-mer frequency, TF over GST control)"
same,binding signal,[6],"1.47 fold enrichment (6-mer frequency, TF over GST control)"
same,binding signal,[7],"1.58 fold enrichment (6-mer frequency, TF over GST control)"
same,binding signal,[8],"1.43 fold enrichment (6-mer frequency, TF over GST control)"
same,binding signal,[9],"1.43 fold enrichment (6-mer frequency, TF over GST control)"
same,binding signal,[10],"1.6 fold enrichment (6-mer frequency, TF over GST control)"
same,binding signal,[11],"1.57 fold enrichment (6-mer frequency, TF over GST control)"
same,binding signal,[12],"1.7 fold enrichment (6-mer frequency, TF over GST control)"
same,binding signal,[13],"1.71 fold enrichment (6-mer frequency, TF over GST control)"
same,binding signal,[14],"1.45 fold enrichment (6-mer frequency, TF over GST control)"
same,binding signal,[15],"1.65 fold enrichment (6-mer frequency, TF over GST control)"
same,binding signal,[16],"2.51 fold enrichment (6-mer frequency, TF over GST control)"
same,binding signal,[17],"1.75 fold enrichment (6-mer frequency, TF over GST control)"
same,binding signal,[18],"1.97 fold enrichment (6-mer frequency, TF over GST control)"
